Screen size: about 420,000 compounds; about 50,000 (12%) were called active. Not shown: some 26% with an inconclusive outcome. Only a selection was taken, and actives are over-represented in it overall. Values without a mark were called inactive. Calls come from the whole dose curve; as a rule, active = well fitted inhibition curve with a large enough effect; inconclusive = small, poorly fitted or top-dose-only effect; inactive = flat fitted curve, though single readings scatter.
assay: qHTS for Inhibitors of human tyrosyl-DNA phosphodiesterase 1 (TDP1): qHTS in cells in presence of CPT; settings: chicken DT40 Tdp1-/-;hTDP1 cells + 20 nM CPT, ATP luminescence, 48 h; series mostly up to 46.2 µM; activity change, negative = growth inhibition: at the top concentration; note: nearly all actives have a fitted effect of over 55% in size
Summary of the method: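 Chicken DT40 Tdp1-/- cells complemented with human TDP1, 400 cells/well, exposed to compounds plus 20 nM camptothecin for at least 48 h at 37 C; viability read as ATP content by CellTiter-Glo luminescence.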
% is set by controls: 0 for no effect and ±100 for the full control effect; potency is the fitted concentration of half-maximal effect.

Row | Structure (SMILES) | activity change, negative = growth inhibition | Potency
1 | COc1ccccc1/C=C/C=N/NC(=O)CN1CCN(Cc2ccccc2)CC1 | 0.994% | –
2 | Cc1ccc2nc(-c3cccc(Br)c3)cc(C(=O)Nn3cnnc3)c2c1 | 4.04% | –
3 | Cc1oc(-c2cccc(NC(=O)c3ccccc3)c2)nc1CNC(=O)c1cnc2ccccn2c1=O | 2.06% | –
4 | CCCCCCCC1(C)NC(=O)N(CC(=O)Nc2cc(C)on2)C1=O (stereo not given) | -1.42% | –
5 | CCCCC12CN3CC(C)(CN(C1)C3c1ccc(O)c(OC)c1)C2=O (stereo not given) | -2.88% | –
6 | Cc1c(C(=O)NCC2CC2)sc(=O)n1Cc1cccc(F)c1 | -13.6% | –
7 | COc1cc2nc(Cl)nc(NCCO)c2cc1OC | 5.96% | –
8 | CC1CCC(NC(=O)CNC(=O)c2ccc3ccccc3c2)CC1 (stereo not given) | -25.8% | –
9 | O=c1[nH]c2cccnc2n(CCNc2ncc(C(F)(F)F)cc2Cl)c1=O | 5.87% | –
10 | O=C(Nc1cccc(Cl)c1N1CCOCC1)c1cccnc1 | -20.9% | –
11 | NS(=O)(=O)c1ccc(NC(=S)N2CCCC2)cc1 | -3.82% | –
12 | COc1cccc(CN2CCN(Cc3ccc4cccc(F)c4n3)CC2CCO)c1 (stereo not given) | -28.5% | –
13 | CCOC(=O)c1ccc(NC(=S)N2CCN(c3ccccn3)CC2)cc1 | 1.63% | –
14 | Cc1ccc(NC(=O)CN(C)C(=O)c2ccc(Cl)c(S(=O)(=O)NCc3ccco3)c2)cc1 | -11% | –
15 | Cc1cccc(N2C(=O)c3cccnc3C2=O)c1 | 4.51% | –
16 | COc1ccc(CCNC(=O)c2ccco2)cc1 | -28.4% | –
17 | CSCC(NS(=O)(=O)c1ccc(C)cc1)C(=O)O (stereo not given) | 10.7% | –
18 | O=C(Nc1ccccc1C(=O)N1CCCCC1)c1ccco1 | -2.7% | –
19 | CC(C)n1c(=O)[nH]c2cc(C(=O)Nc3ccccc3)ccc21 | -8.55% | –
20 | COc1ccc(NC(=O)c2sc3nc(-c4cc5cccc(OC)c5oc4=O)[nH]c(=O)c3c2C)cc1 | -15.6% | –
21 | COc1ccc(C(=O)N[C@H](C(=O)NCc2ccccc2)C(C)C)cc1 | 1.15% | –
22 | Cc1ccc(N2C(=O)C3C4C=CC(CC4)C3C2=O)cc1Br (stereo not given) | 18.5% | –
23 | Cc1ccc(NC(=O)CSc2nc3c([nH]c4ccccc43)c(=O)n2-c2ccccc2)cc1Cl | – | 11.6 µM (active)
24 | COC(=O)c1ccc(N2CCOCC2)c(NC(=O)c2ccc3c(c2)OCCO3)c1 | -1.66% | –
25 | COc1ccc(-n2c(C)cc(C(=O)CN3C(=O)NC4(CCc5ccccc54)C3=O)c2C)cc1 (stereo not given) | – | 14.6 µM (active)

Row | Structure (SMILES) | activity change, negative = growth inhibition | Potency
26 | C[N+]1(CC(O)COc2ccccc2)CCN(C(=O)c2ccc([N+](=O)[O-])cc2)CC1 (stereo not given) | 6.42% | –
27 | O=S(=O)(NCCCN1CCOCC1)c1ccc(F)c(Cl)c1 | -21.1% | –
28 | COc1cc(NC(=O)COC(=O)c2ccc([N+](=O)[O-])s2)cc(OC)c1OC | -26.9% | –
29 | Cc1ccc(C2Nc3cccc4cccc(c34)N2)cc1 | – | 2.59 µM (active)
30 | O=C(O)CCN(Cc1ccccc1)S(=O)(=O)c1c(Cl)cccc1Cl | -12.6% | –
31 | O=C(COc1ccccc1)NCCc1nc2ccccc2[nH]1 | -7.59% | –
32 | COc1ccccc1CNC(=O)Cn1c(=O)oc2cc(Cl)ccc21 | -27.3% | –
33 | CCOC(=O)C1CCCN(S(=O)(=O)c2ccc3c(c2)C(C)(C)C(=O)N3C)C1 (stereo not given) | -2.23% | –
34 | Oc1ccccc1/C=N/n1c(-c2cccs2)n[nH]c1=S | -9.02% | –
35 | CCn1ccnc1CNC(=O)CC1C(=O)NCCN1CCCc1ccccc1 (stereo not given) | 3.97% | –
36 | CCCc1[nH]nc2c1C(C1CC=CCC1)C(C#N)=C(N)O2 (stereo not given) | – | 16.4 µM (active)
37 | CN(C)c1ccc(CN2CCOc3ccc(CN4CCC(O)(c5cccnc5)CC4)cc3C2)cc1 | -11.9% [at 9.04 µM] | –
38 | Cn1cnc([N+](=O)[O-])c1Sc1ccccc1 | – | 18.4 µM (active)
39 | NC(=O)c1c(NC(=O)c2ccccc2)sc2c1CCCC2 | -16.3% | –
40 | O=C(c1ccncc1)N1CCC2(CCCN(C(c3ccccc3)c3ccccc3)C2)CC1 | – | 16.4 µM (active)
41 | Cc1ccc2occ(/C=N/NC(=O)c3ccccc3C)c(=O)c2c1 | – | 16.4 µM (active)
42 | CC(C)(C)[C@H]1C=C(C(=O)NCc2ccccc2)O[C@@H](OCc2ccc(CO)cc2)C1 | – | 18.4 µM (active)
43 | O=C(O)Cc1sc(-c2ccccc2)nc1-c1cccs1 | -3.68% | –
44 | O=C(/C=C/c1cccc([N+](=O)[O-])c1)OCC(=O)N1CCOCC1 | -14.9% | –
45 | CCOCCCNC(=S)Nc1ccc2nc(N3CCN(CC)CC3)cc(C)c2c1 | -9.76% | –
46 | COc1ccc(CCNc2nc3ccc(C)cc3n3cnnc23)cc1OC | – | 14.6 µM (active)
47 | COc1cc(OC)c(NC(=O)C2CCCN2C(=O)OCc2ccccc2)cc1Cl (stereo not given) | -5.29% | –
48 | CCCNc1ncnc2sc(C)c(C)c12 | – | 16.4 µM (active)
49 | O=C(NCc1ccccn1)c1cc(Br)ccc1Cl | -2.09% | –
50 | CCCCCC(=O)Nc1ccc(C(=O)N/N=C/c2ccc([N+](=O)[O-])cc2)cc1 | 2.57% | –
